According to PubChem BioAssay (NCI):
Compounds without any hit were thinned out: in the full panel of roughly 83,000, 20% have a hit.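 A percent growth of 40 corresponds to 60% growth inhibition; 0 means no net growth; -100 means all cells died. Active threshold: below 10.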 Unmarked numbers belong to inactive results. Calls of active or inactive are those of the source.

Columns and labels:
Experiment in all cases: NCI-60 one-dose screen, 48 h (100 = growth as untreated, 0 = no growth, -100 = all killed)
Details in all cases: 10 µM unless noted
NCI-H23 lung = system: NCI-H23 lung
NCI-H226 lung = system: NCI-H226 lung
NCI-H322M lung = system: NCI-H322M lung
HOP-62 NSCLC = system: HOP-62 NSCLC
NCI-H460 lung = system: NCI-H460 lung
HOP-92 NSCLC = system: HOP-92 NSCLC
A549/ATCC NSCLC = system: A549/ATCC NSCLC
786-0 renal = system: 786-0 renal
COLO 205 colon = system: COLO 205 colon
DU-145 prostate = system: DU-145 prostate
K-562 leukemia = system: K-562 leukemia
MALME-3M melanoma = system: MALME-3M melanoma
MDA-MB-231 breast = system: MDA-MB-231 breast
SF-268 CNS = system: SF-268 CNS
SF-295 CNS = system: SF-295 CNS
SF-539 CNS = system: SF-539 CNS
M14 melanoma = system: M14 melanoma
RXF 393 renal = system: RXF 393 renal
UACC-257 melanoma = system: UACC-257 melanoma

Row | Structure (SMILES) | growth (NCI-H23 lung) | growth (NCI-H226 lung) [%] | growth (NCI-H322M lung) | growth (HOP-62 NSCLC) | growth (NCI-H460 lung) | growth (HOP-92 NSCLC) | growth (A549/ATCC NSCLC) [%] | growth (786-0 renal) | growth (COLO 205 colon) | growth (DU-145 prostate) | growth (K-562 leukemia) | growth (MALME-3M melanoma) [%] | growth (MDA-MB-231 breast) | growth (SF-268 CNS) | growth (SF-295 CNS) | growth (SF-539 CNS) | growth (M14 melanoma) | growth (RXF 393 renal) | growth (UACC-257 melanoma)
1 | COc1cc(-c2n[nH]nc2-c2ccccn2)cc(OC)c1OC | 98.2% | 90.3 | 95.8% | 97.5% | 104% | 86.3% | 65.6 | 96.4% | 119% | 112% | 90.6% | 90.5 | 98.3% | 114% | 115% | 104% | 113% | – | –
2 | O=C1NC(=O)/C(=C\c2ccco2)S1 | 101% | 95.8 | 111% | 90.7% | 105% | 87% | 108 | 99% | 91.4% | 112% | 111% | 101 | 89.5% | 99.4% | – | 103% | 104% | 106% | 108%
3 | N[C@H](CS)C(=O)O | 102% | 105 | 83.8% | 101% | 103% | 86.4% | 99.5 | 105% | 120% | 121% | 107% | 91 | 114% | 119% | 94.4% | 89.7% | – | – | –
4 | Nc1ccc2c(c1)Cc1cc(Cl)c(Cl)cc1-2 | 68.1% | 92.3 | 60.5% | 86.5% | 52.6% | 67.8% | 59.1 | 59.7% | 85.1% | 59.9% | 67.4% | – | 52.5% | 74% | 50.1% | 74.2% | -9.59% (active) | 50.7% | 77%
5 | Cc1[nH]cnc1/C=C1\SC(N2CCCCC2)=NC1=O | 101% | 96.2 | 123% | 105% | 109% | 100% | 96.8 | 94.7% | 114% | 125% | 96.8% | – | 96.8% | 114% | 130% | 100% | 103% | 96.3% | 105%
6 | CC1C(C)N(C(=O)CCl)c2ccccc2N1C(=O)CCl (stereo not given) | -61.1% (active) | 13.7 | 3.9% (active) | -67.3% (active) | -37.3% (active) | -40.7% (active) | 38.4 | -55.1% (active) | -70.6% (active) | -94.9% (active) | -0.205% (active) | – | -53.8% (active) | -77.9% (active) | -66.7% (active) | -94.8% (active) | -81.8% (active) | -53.9% (active) | -70.3% (active)
7 | O=C(/C=C/c1c(-c2ccccc2)[nH]c2ccccc12)S(=O)(=O)c1ccccc1 | 73% | 69.1 | 93% | 69.3% | 43.8% | 47.8% | 25.7 | 74.4% | 80.6% | 76% | 9.37% (active) | 88.2 | 63.3% | 89.5% | 63.5% | 89.5% | 51.7% | – | –
8 | Nc1ccc2c(c1Br)Cc1ccccc1-2 | 92% | 104 | 114% | 97.8% | 102% | 76% | 86 | 107% | 99.2% | 106% | 95.2% | – | 74.7% | 86.7% | 92.1% | 79.4% | 105% | 111% | 114%
